Source: the supplement of paper PMC11006884
Targets with a hit are over-represented here; the source holds about 6,500 in all. About 2% of all pairs of compound and target were hits. Unmarked numbers belong to inactive results.

compound: COC(=O)C#Cc1ccccc1 [methyl 3-phenylpropiolate]; assay: log2 ratio of iodoacetamide-alkyne labeling of the cysteine site, DMSO over compound (competition); higher = stronger covalent engagement of the cysteine by the compound, active = 1 or more; conditions: 500 µM; treatment time 1 h; system: HEK293T cell lysate
In short: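 HEK293T lysate (2 mg/mL) was treated with DMSO or electrophile (500 µM, 1 h, ambient temperature), then iodoacetamide alkyne (1 h), clicked to sCIP-TMT reagents, pooled, trypsin-digested overnight at 37 °C, streptavidin-enriched and acid-eluted. Peptides were run on Orbitrap Eclipse LC-MS/MS with FAIMS and quantified in FragPipe. The log2 competition ratio per cysteine is mean control-channel over mean compound-channel reporter intensity. Duplicate channels and three replicates were used, and cysteines quantified in only one replicate were excluded.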

UniProt O00244, sequence (O00244 whole entry, looked up): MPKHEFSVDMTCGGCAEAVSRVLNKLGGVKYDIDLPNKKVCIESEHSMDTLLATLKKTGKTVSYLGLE
UniProt O75821, sequence (O75821 whole entry, looked up): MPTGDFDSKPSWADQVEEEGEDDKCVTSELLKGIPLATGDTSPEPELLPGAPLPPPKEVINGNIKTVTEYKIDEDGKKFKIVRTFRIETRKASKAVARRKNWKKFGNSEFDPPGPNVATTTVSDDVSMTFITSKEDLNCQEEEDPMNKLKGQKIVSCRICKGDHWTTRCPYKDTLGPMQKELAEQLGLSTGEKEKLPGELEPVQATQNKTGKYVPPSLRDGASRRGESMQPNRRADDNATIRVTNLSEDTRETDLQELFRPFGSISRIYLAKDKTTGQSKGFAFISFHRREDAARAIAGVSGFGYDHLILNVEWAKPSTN
UniProt A8CG34, sequence (A8CG34 whole entry): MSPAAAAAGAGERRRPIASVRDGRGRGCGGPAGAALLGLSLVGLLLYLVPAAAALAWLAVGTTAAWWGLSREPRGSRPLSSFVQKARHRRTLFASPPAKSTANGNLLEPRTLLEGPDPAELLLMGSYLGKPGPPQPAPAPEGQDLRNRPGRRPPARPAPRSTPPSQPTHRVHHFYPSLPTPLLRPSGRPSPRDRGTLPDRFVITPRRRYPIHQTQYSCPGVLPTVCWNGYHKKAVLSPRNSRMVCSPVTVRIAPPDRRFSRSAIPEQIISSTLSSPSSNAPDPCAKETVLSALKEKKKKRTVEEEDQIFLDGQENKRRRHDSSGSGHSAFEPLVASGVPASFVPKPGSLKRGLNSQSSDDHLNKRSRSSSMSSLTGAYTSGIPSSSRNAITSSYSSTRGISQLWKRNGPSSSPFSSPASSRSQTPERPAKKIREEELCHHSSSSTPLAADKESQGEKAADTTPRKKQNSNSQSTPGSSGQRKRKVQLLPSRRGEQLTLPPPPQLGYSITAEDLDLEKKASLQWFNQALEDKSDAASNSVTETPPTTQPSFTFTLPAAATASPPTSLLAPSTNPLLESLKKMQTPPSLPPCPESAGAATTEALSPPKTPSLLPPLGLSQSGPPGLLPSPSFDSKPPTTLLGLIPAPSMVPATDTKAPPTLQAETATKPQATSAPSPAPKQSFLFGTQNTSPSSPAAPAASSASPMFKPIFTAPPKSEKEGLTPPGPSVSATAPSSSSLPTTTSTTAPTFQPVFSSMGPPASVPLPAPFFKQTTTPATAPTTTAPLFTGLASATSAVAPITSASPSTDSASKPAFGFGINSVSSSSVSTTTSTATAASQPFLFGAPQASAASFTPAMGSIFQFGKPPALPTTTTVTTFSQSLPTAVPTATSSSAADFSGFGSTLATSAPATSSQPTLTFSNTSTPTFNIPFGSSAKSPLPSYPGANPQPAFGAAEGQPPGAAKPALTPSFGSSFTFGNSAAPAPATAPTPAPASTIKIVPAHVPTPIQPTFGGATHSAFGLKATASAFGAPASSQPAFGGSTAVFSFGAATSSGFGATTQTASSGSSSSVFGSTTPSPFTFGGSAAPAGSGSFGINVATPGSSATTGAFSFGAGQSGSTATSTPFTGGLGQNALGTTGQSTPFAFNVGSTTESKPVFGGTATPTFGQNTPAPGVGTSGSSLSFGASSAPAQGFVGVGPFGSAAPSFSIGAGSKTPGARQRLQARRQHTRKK
UniProt O60763, sequence (O60763 whole entry, looked up): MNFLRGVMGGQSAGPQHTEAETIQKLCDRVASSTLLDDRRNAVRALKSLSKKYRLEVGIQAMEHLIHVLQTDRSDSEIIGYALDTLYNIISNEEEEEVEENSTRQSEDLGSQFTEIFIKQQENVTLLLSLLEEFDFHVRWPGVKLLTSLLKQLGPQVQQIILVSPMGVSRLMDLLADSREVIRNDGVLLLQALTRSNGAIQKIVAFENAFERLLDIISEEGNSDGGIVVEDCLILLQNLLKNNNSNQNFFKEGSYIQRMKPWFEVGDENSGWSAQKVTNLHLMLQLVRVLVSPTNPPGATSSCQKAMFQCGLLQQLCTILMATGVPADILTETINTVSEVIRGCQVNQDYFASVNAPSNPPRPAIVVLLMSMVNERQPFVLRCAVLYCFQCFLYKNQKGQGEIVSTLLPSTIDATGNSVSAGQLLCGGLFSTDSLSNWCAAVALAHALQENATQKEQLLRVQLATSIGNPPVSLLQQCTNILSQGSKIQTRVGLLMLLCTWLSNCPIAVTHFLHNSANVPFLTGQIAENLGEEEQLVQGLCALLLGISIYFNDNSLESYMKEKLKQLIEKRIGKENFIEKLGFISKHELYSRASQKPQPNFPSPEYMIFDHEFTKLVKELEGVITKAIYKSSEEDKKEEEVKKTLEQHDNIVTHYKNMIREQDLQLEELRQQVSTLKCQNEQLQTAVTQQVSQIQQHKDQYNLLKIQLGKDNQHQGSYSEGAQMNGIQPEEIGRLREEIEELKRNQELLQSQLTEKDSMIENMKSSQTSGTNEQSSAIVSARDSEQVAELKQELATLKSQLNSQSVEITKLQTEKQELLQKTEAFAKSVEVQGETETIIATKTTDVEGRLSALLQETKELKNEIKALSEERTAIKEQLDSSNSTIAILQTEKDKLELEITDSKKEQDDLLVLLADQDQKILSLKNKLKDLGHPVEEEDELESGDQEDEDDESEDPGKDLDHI
UniProt A5PLL7, sequence (A5PLL7 whole entry, looked up): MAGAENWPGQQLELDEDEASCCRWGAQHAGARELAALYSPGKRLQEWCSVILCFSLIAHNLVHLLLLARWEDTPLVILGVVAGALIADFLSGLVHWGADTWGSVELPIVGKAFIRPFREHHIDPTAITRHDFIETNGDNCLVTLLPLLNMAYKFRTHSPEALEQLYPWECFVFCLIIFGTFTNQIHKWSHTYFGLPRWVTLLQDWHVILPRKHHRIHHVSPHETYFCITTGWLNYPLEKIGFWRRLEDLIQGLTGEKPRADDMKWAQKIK
UniProt O14893, sequence (O14893 whole entry, looked up): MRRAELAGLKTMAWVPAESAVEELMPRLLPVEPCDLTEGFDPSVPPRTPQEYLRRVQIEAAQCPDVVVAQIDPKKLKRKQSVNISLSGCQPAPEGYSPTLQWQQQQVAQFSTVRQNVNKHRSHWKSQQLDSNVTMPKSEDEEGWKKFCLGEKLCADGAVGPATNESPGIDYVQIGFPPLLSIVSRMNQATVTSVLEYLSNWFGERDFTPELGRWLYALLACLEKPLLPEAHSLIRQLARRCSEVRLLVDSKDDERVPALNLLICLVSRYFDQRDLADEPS
UniProt O43353, sequence (O43353 whole entry, looked up): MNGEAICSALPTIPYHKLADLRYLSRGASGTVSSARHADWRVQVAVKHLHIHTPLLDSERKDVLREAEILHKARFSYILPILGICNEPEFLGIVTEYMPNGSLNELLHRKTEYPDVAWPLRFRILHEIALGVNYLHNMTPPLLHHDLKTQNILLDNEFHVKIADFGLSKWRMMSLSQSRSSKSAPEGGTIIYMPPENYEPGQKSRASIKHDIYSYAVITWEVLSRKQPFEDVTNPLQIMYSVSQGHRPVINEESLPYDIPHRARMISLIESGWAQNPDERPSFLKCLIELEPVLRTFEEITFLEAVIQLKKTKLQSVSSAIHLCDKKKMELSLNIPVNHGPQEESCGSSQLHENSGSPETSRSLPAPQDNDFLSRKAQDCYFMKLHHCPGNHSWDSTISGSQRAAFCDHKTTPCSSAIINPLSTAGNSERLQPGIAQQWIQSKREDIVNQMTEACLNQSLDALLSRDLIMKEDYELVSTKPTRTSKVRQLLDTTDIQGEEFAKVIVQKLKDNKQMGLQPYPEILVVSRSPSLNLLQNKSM
UniProt O15164, sequence (O15164 whole entry, looked up): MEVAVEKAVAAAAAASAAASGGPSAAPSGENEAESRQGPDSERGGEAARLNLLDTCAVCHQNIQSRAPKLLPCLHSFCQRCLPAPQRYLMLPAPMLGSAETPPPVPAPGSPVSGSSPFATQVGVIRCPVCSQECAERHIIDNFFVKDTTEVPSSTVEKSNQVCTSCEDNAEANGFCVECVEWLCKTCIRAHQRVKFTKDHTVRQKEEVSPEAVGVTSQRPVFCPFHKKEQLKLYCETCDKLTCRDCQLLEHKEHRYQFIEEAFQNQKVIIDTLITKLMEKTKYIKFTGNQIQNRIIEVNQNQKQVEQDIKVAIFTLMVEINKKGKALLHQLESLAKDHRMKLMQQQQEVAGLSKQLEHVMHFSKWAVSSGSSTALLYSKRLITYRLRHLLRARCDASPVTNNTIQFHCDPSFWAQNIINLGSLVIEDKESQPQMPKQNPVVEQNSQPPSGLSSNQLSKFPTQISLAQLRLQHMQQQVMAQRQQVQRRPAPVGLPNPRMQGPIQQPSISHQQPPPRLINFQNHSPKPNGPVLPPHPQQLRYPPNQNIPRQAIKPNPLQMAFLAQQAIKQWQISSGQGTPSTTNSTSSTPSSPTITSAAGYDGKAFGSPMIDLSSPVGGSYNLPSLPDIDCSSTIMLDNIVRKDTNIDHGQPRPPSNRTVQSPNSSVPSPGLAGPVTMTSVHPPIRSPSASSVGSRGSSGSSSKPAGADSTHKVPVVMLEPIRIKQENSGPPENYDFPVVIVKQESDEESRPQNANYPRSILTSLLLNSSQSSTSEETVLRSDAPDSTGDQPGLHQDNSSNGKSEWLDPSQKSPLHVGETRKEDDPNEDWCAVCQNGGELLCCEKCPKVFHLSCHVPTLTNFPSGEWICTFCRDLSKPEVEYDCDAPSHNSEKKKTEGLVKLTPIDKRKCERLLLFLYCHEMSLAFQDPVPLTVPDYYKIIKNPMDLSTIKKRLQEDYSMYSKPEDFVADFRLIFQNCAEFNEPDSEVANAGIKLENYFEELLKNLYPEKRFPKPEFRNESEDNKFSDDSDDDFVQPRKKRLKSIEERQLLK
UniProt O75348, sequence (O75348 whole entry, looked up): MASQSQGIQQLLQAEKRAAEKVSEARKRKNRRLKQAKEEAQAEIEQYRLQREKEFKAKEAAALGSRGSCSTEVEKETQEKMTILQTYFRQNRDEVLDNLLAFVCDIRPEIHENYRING

| Target | log2 ratio of iodoacetamide-alkyne labeling |
| --- | --- |
| UniProt O60232_C56 | 0.126 |
| DKC1 C74 (UniProt O60832) | 0.427 |
| NPM3 C105 (UniProt O75607) | 0.636 |
| ZZEF1 C2466 (UniProt O43149) | -0.132 |
| PMPCB C419 (UniProt O75439) | 0.112 |
| TRAFD1 C476 (UniProt O14545) | 1.55 (active) |
| RIPK2 C414 (UniProt O43353) | 1.35 (active) |
| PFAS C606 (UniProt O15067) | 1.53 (active) |
| UniProt A0MZ66_C565 | 0.734 |
| TRIM24 C81 (UniProt O15164) | 0.0661 |
| POLRMT C925 (UniProt O00411) | -0.0567 |
| PGP C297 (UniProt A6NDG6) | 1.17 (active) |
| POM121C C438 (UniProt A8CG34) | 1.04 (active) |
| ANKRD28 C701 (UniProt O15084) | 0.336 |
| NVL C626 (UniProt O15381) | 0.651 |
| PFAS C270 (UniProt O15067) | 0.115 |
| EIF5B C720 (UniProt O60841) | 0.266 |
| EIF3D C437 (UniProt O15371) | -0.116 |
| IPO5 C750 (UniProt O00410) | 0.168 |
| UniProt O75153_C153 | 0.605 |

| Target | log2 ratio of iodoacetamide-alkyne labeling |
| --- | --- |
| USO1 C303 (UniProt O60763) | 0.712 |
| HGS C166 (UniProt O14964) | 0.319 |
| GEMIN2 C63 (UniProt O14893) | 0.211 |
| EIF3G C139 (UniProt O75821) | 0.259 |
| TMEM189 C22 (UniProt A5PLL7) | 1.52 (active) |
| ARHGEF11 C1500 (UniProt O15085) | 0.0286 |
| GTPBP1 C669 (UniProt O00178) | 1.13 (active) |
| ARHGEF11 C1166 (UniProt O15085) | 0.618 |
| ATOX1 C12 (UniProt O00244) | 1.27 (active) |
| UniProt O94822_C186 | -0.317 |
| UniProt O15042_C291 | 1 (active) |
| UniProt O75528_C7 | 1.05 (active) |
| UniProt O75947_C101 | 0.98 |
| RPP40 C49 (UniProt O75818) | 0.0974 |
| HTATSF1 C462 (UniProt O43719) | 1.14 (active) |
| PSIP1 C204 (UniProt O75475) | 0.31 |
| SF3B1 C677 (UniProt O75533) | 0.316 |
| ATP6V1G1 C104 (UniProt O75348) | 0.03 |
| FANCG C417 (UniProt O15287) | 0.36 |
